PubChem BioAssay (Tox21)
Several values for one entry are separate records, joined by “and”; a condition that tells them apart may be missing. Identical values can stand only once. Inconclusive results are not listed. Activity calls are given as the source filed them. Unless noted, calls follow the shape of the dose curve; as a rule, active = well fitted curve in the direction sought with a large enough effect in the repeat runs; inconclusive = weak or mixed curves; inactive = no such curve, though single readings can be large; an effect the other way counts as inactive or inconclusive.

Legend:
[1] = qHTS assay to identify small molecule antagonists of the thyroid receptor (TR) signaling pathway (AID 743065); also: series mostly up to about 70 µM; nearly all actives have a fitted effect of over 55% in size
Procedure, shortened: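 GH3.TRE-Luc rat pituitary cells (two TREs driving luciferase) were dosed with compound, then stimulated with 1 nM T3 (final) for 23.5 h at 37 C. ONE-Glo luminescence was the read-out, with CellTiter-Fluor fluorescence as the cytotoxicity counter-screen.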

[2] = test system: thyroid hormone receptor (rat, GH3 cells); test: qHTS assay to identify small molecule agonists of the thyroid receptor (TR) signaling pathway (AID 743066; calls by dose curve)
[3] = qHTS assay to identify small molecule antagonists of the estrogen receptor alpha (ER-alpha) signaling pathway - cell viability counter screen (AID 743074; calls by dose curve; also: nearly all actives have a fitted effect of over 45% in size; also: potency is read from the fitted curve at half-maximal effect)
[4] = qHTS assay to identify small molecule antagonists of the estrogen receptor alpha (ER-alpha) signaling pathway using the BG1 cell line - cell viability counter screen (AID 743081);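 also: compound given together with 17beta-estradiol as the ER stimulus; series mostly up to about 70 µM; nearly all actives have a fitted effect of over 45% in size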
Aromatase (Homo sapiens) = Aromatase (Homo sapiens) (UniProt P11511); test: qHTS assay to identify aromatase inhibitors (AID 743083); also: series mostly up to about 70 µM; nearly all actives have a fitted effect of over 55% in size
[5] = qHTS assay to identify aromatase inhibitors - cell viability counter screen (AID 743084);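 also: cells stimulated with testosterone during compound exposure; nearly all actives have a fitted effect of over 55% in size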
[6] = target: Estrogen receptor (Homo sapiens) (UniProt P03372); test: qHTS assay to identify small molecule antagonists of the estrogen receptor alpha (ER-alpha) signaling pathway (AID 743069; active = well fitted curve in the direction sought with a large enough effect in the signal ratio in the repeat runs, not every such curve was filed as active; the % refers to the signal ratio)
Procedure, shortened: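 In this cell-based reporter format, GripTite HEK293 cells harbouring ER-alpha-UAS-bla were grown overnight with 2% charcoal-stripped FBS, dosed with DMSO-dissolved compounds, then challenged with 17beta-estradiol. After 18 hr at 37C, beta-lactamase activity was detected by FRET fluorescence.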

[7] = target: Estrogen receptor (Homo sapiens) (UniProt P03372); test: qHTS assay to identify small molecule agonists of the estrogen receptor alpha (ER-alpha) signaling pathway (AID 743075; calls by dose curve; also: potency is read from the fitted curve at half-maximal effect)
[8] = target: Estrogen receptor (Homo sapiens) (UniProt P03372); test: qHTS assay to identify small molecule agonists of the estrogen receptor alpha (ER-alpha) signaling pathway using the BG1 cell line (AID 743079); also: nearly all actives have a fitted effect of over 20% in size; also: potency is read from the fitted curve at half-maximal effect
[9] = qHTS assay to identify small molecule antagonists of the estrogen receptor alpha (ER-alpha) signaling pathway using the BG1 cell line (AID 743080; calls by dose curve;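 also: BG1 cells stimulated with 17beta-estradiol alongside compound; series mostly up to about 70 µM; nearly all actives have a fitted effect of over 25% in size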)
Procedure, shortened: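 Quantitative HTS on the Tox21 10K library: BG1 cells with endogenous ER-alpha and ERE-luciferase reporter, 17beta-estradiol stimulation, 21.5 h compound exposure, luminescence endpoint with parallel fluorescence cytotoxicity counter-read.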

Measured: Potency

Sequence of Aromatase (Homo sapiens) (P11511 whole entry, looked up): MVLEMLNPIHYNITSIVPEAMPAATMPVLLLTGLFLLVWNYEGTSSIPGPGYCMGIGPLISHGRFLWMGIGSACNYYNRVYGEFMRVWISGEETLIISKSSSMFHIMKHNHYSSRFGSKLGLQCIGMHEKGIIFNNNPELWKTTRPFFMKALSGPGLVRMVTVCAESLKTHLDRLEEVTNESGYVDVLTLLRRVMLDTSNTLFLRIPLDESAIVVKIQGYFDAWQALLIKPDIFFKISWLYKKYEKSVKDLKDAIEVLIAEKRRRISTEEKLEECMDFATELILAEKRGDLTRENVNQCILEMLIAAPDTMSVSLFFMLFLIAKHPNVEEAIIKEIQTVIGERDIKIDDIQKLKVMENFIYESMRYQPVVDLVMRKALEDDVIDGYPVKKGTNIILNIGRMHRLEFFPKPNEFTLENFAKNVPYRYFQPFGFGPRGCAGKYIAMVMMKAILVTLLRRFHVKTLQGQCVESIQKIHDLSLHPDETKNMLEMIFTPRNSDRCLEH
Sequence of Estrogen receptor (Homo sapiens) (P03372 whole entry, looked up): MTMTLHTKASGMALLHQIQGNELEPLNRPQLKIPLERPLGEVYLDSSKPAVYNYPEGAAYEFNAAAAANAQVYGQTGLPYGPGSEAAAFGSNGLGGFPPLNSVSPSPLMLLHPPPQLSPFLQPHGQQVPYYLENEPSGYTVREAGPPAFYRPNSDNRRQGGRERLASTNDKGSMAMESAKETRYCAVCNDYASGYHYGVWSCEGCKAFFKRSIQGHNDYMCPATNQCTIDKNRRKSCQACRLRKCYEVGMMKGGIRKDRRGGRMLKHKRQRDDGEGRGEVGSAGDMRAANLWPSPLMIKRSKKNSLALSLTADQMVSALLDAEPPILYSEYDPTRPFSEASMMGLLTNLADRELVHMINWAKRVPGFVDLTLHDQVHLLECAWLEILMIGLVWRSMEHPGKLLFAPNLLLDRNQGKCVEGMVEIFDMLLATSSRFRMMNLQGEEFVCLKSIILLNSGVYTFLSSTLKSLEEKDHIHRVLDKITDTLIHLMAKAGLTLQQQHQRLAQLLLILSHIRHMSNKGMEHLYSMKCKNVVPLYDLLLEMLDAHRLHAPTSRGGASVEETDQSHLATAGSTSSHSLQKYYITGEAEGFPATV

CCCCCCCCN1CCCC1=O
inactive: [1] | [2] | [3] | [4] | Aromatase (Homo sapiens) | [5]

CC[N+](C)(CC)CCOC(=O)C1c2ccccc2Oc2ccccc21
inactive: [1] | [2] | [3] | [4] | Aromatase (Homo sapiens) | [5]

c1ccc2sc(SN3CCOCC3)nc2c1
inactive: [1] | [2] | [3] | [4] | Aromatase (Homo sapiens) | [5]

CC(C)(C)C(=O)Oc1ccc(S(=O)(=O)Nc2ccccc2C(=O)NCC(=O)O)cc1
inactive: [2] | [6] | [3] | [7] | [8] | [9] | Aromatase (Homo sapiens) | [5]

C[N+]1(CC2COC(c3ccccc3)(c3ccccc3)O2)CCCCC1 (centres undefined)
inactive: [1] | [2] | [3] | [4] | Aromatase (Homo sapiens) | [5]

Cc1c(N)c(=O)n(-c2ccccc2)n1C
inactive: [1] | [2] | [3] | Aromatase (Homo sapiens) | [5]

O=C(c1ccccc1)C1(O)CCCCC1
inactive: [1] | [2] | [3] | [4] | Aromatase (Homo sapiens) | [5]

CC(C#N)(CCC(=O)O)N=NC(C)(C#N)CCC(=O)O (centres undefined)
inactive: [1] | [3] | [4] | Aromatase (Homo sapiens) | [5]

CNCCO
inactive: [1] | [2] | [3] | [4] | Aromatase (Homo sapiens) | [5]

CCCCCCCCCCCCSC
inactive: [1] | [2] | [3] | [4] | Aromatase (Homo sapiens) | [5]

C[C@H]1[C@H](NC(=O)/C(=N/OC(C)(C)C(=O)O)c2csc(N)n2)C(=O)N1S(=O)(=O)O (stereo in doubt)
inactive: [3] | [4] | Aromatase (Homo sapiens) | [5]

COc1cccc(OC)c1C(=O)N[C@@H]1C(=O)N2[C@@H]1SC(C)(C)[C@@H]2C(=O)O
inactive: [3] | [4] | Aromatase (Homo sapiens)

NC(=O)Cc1cccc2ccccc12
inactive: [3] | [4] | Aromatase (Homo sapiens) | [5]

COc1cc2c(cc1OC)-c1cc3ccc(OC)c(OC)c3c[n+]1CC2
inactive: [3] | [4] | Aromatase (Homo sapiens)

CC(COc1ccccc1)NN (centres undefined)
inactive: [6] | [3] | [7] | [8] | [9] | [4] | Aromatase (Homo sapiens) | [5]

CCOCC(C)O (centres undefined)
inactive: [6] | [3] | [7] | [8] | [9] | [4] | Aromatase (Homo sapiens) | [5]

CCCCc1nc(Cl)c(CO)n1Cc1ccc(-c2ccccc2-c2nn[nH]n2)cc1
inactive: [3] | [4] | Aromatase (Homo sapiens) | [5]

CO[C@@]1(NC(=O)C(C(=O)O)c2ccc(O)cc2)C(=O)N2C(C(=O)O)=C(CSc3nnnn3C)CO[C@@H]21 (some centres undefined)
inactive: [6] | [3] | [7] | [8] | Aromatase (Homo sapiens) | [5]

CO/N=C(\C(=O)N[C@@H]1C(=O)N2C(C(=O)O)=C(CSc3nc(=O)c(O)nn3C)CS[C@H]12)c1csc(N)n1
inactive: [2] | [6] | [3] | [7] | [9] | [4] | Aromatase (Homo sapiens) | [5]

Cc1nc2ccc(CN(C)c3ccc(C(=O)N[C@@H](CCC(=O)O)C(=O)O)s3)cc2c(=O)[nH]1
inactive: [2] | [4] | Aromatase (Homo sapiens) | [5]
active: [3] 190 nM and 239 nM

NCCCC(N)(C(=O)O)C(F)F (centres undefined)
inactive: [2] | [3] | [4]

Cc1ccnc(NS(=O)(=O)c2ccc(N)cc2)n1
inactive: [6] | [3] | [7] | [8] | [9] | [4] | Aromatase (Homo sapiens) | [5]

Cc1ncc(COP(=O)(O)O)c(C=O)c1O
inactive: [2] | [6] | [7] | [8] | [9] | [4] | Aromatase (Homo sapiens)

C[N+](C)(C)CCCCCCCCCC[N+](C)(C)C
inactive: [6] | [3] | [7] | [8] | [9] | [4] | [5]

N[C@@H](CCC(=O)O)C(=O)O
inactive: [2] | [6] | [3] | [7] | [8] | [4] | Aromatase (Homo sapiens) | [5]

CC(C)COC(=O)c1ccc(N)cc1
active: [7] 26.8 µM [activator] | [8] 26.6 µM
inactive: [6] | [3] | [4] | Aromatase (Homo sapiens) | [5]

Cc1ccc(C(=O)c2ccc(CC(=O)O)n2C)cc1
inactive: [2] | [3] | [7] | [8] | [9] | [4] | Aromatase (Homo sapiens) | [5]

CC(C(=O)O)c1cccc(Oc2ccccc2)c1 (centres undefined)
inactive: [2] | [3] | [4] | Aromatase (Homo sapiens)

CCN(Cc1ccccc1)c1ccccc1
inactive: [6] | [3] | [7] | [8] | [9] | [4] | Aromatase (Homo sapiens) | [5]

CCCCCCCCCC[N+](C)(C)[O-]
inactive: [6] | [3] | [7] | [8] | [9] | [4] | Aromatase (Homo sapiens) | [5]

CC(C)[C@H]1CC[C@@H](C)CC1=O
inactive: [3] | [4] | Aromatase (Homo sapiens) | [5]

C=CN1CCCCCC1=O
inactive: [3] | [4]

N[C@H](C(=O)O)[C@@H](O)c1ccc(O)c(O)c1
inactive: [2] | [6] | [3] | [7] | [8] | [4] | Aromatase (Homo sapiens) | [5]

CN(C)C(=O)Oc1ccc[n+](C)c1
inactive: [6] | [3] | [7] | [9] | [4] | Aromatase (Homo sapiens) | [5]
active: [8] 26.6 µM

NCCCC[C@H](N[C@@H](CCc1ccccc1)C(=O)O)C(=O)N1CCC[C@H]1C(=O)O
inactive: [3] | [4] | Aromatase (Homo sapiens) | [5]

NC(CCC(=O)O)C(=O)O (centres undefined)
inactive: [2] | [6] | [3] | [7] | [8] | [4] | Aromatase (Homo sapiens) | [5]

CCCCS(=O)(=O)N[C@@H](Cc1ccc(OCCCCC2CCNCC2)cc1)C(=O)O
inactive: [2] | [6] | [7] | [8] | [9] | [4] | Aromatase (Homo sapiens) | [5]

CCN(CC#N)c1cccc(C)c1
inactive: [6] | [3] | [7] | [8] | [4] | Aromatase (Homo sapiens) | [5]

CN1C(C)(C)CC(O)CC1(C)C
inactive: [6] | [3] | [7] | [8] | [9] | [4] | Aromatase (Homo sapiens) | [5]

O=S(=O)(O)c1cccc2c(S(=O)(=O)O)cccc12
inactive: [2] | [3] | Aromatase (Homo sapiens) | [5]

Clc1cc(Cl)cc(Cl)c1
inactive: [6] | [3] | [7] | [8] | [9] | [4] | Aromatase (Homo sapiens) | [5]

CCCO[Si](OCCC)(OCCC)OCCC
inactive: [6] | [3] | [7] | [8] | [9] | [4] | Aromatase (Homo sapiens) | [5]

CC1=NS(=O)(=O)c2cc(Cl)ccc2N1
inactive: [6] | [7] | [8] | [4] | Aromatase (Homo sapiens) | [5]

CC(=O)Nc1ccc(OCC(O)CNC(C)C)cc1 (centres undefined)
inactive: [3] | [4] | Aromatase (Homo sapiens) | [5]

C[C@@H]1C[C@H]2[C@@H]3C[C@H](F)C4=CC(=O)C(Cl)=C[C@]4(C)[C@@]3(F)[C@@H](O)C[C@]2(C)[C@@]1(O)C(=O)CO
inactive: [2] | [3] | [7] | [8] | [4] | Aromatase (Homo sapiens) | [5]

CC[N+](CC)(CC(=O)Nc1c(C)cccc1C)Cc1ccccc1 (tested in a mixture with another compound)
inactive: [3] | [4] | Aromatase (Homo sapiens) | [5]
